According to the supplement of paper PMC6555819:

The sequences below were run on PPARg:RXRa 90nM:30nM, anti-RXR (NR concentration 90 nM, RXRa partner concentration 30 nM) (assay: PBM binding z-score (relative to random genomic background probes); higher = stronger binding; sequences stand for … in GC…GCGATTGACAGCGTAGAATGAAGG).
Procedure, shortened: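 Each nuclear receptor dimer, without ligand, was incubated for 1 h on custom Agilent 4×180K protein-binding microarrays. Binding was detected with antibodies against each partner (one per run), and scanned fluorescence was regression-normalized. The binding z-scores are referenced to random human genomic background probes.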
With CGTCCAAGGTCATAGGAGATCAGTGAAGACAGAT the PBM binding z-score was 3.71. In the case of CCTTACGGGTCAAGGCTATAGCACGGGTGGTACG, the PBM binding z-score is reported as 2.99. CGAACGAGGGCATGAGTTGATAGCAAATGCCGAT gave a PBM binding z-score of 0.976. Sequence CCAGACAGGTGAGAAGGTAACTCCGCCTCGATTA has a PBM binding z-score of 0.193. For TCTACTAGTTGATTAGGGCAACCGAAACAGCGGA, the PBM binding z-score was 2.31. With GAGACAGGGTCAAGGCCAGAGTACGCGTATTGAT the PBM binding z-score was 3.22. TCTAGTTGGTCACGGAGGTCACTCACGACGGGTA gave a PBM binding z-score of 3.24. Sequence CTCGAAAGGTCGGTTGAGGTGTGTATACGGATAA has a PBM binding z-score of 0.492. CCTACTGGGCCATTCAGAGTTCATTGATCATATG was tested, and the PBM binding z-score was 0.782. CAGCCTAGGTTAGGGCCAGTATAGGAGGAACGTT was tested, and the PBM binding z-score was -0.278. GCGACTGGGGCCAAGCAGGTTACCATAAGGTTGG was tested, and the PBM binding z-score was -0.642. Work on CGAACGAGGGCATGAGTTGATGGCAAATGCCGAT yielded a PBM binding z-score of 0.832. For GGAACGATGGCAAGTTGATAGCAGAGTTTGATGG, the PBM binding z-score was -0.709. CGTCCAAGGTCAAAGGTCAGTCAAGAGATGACGG showed a PBM binding z-score of 9.18. Sequence CGTCCAAGGTCAAAGGTCAGTGCAGAGATGACGG has a PBM binding z-score of 9.41. With CCTTCTGGGCCAAAGGTCATTGATTCCAATGCTC the PBM binding z-score was 11.4. Work on TTTTGTAGATCAAGCAGGTTAAGAAAGCCTGAGT yielded a PBM binding z-score of -0.0432. AAGACAGGGTCATCGTAGGCCAGAGTACGCACAG gave a PBM binding z-score of 3.94. Work on GCTAGCAGGCCATTTAGGTCACTCAATGACGGGC yielded a PBM binding z-score of 0.454. With AATACAGGGTCACTAGGCCAGAGTTGGTACGAAT the PBM binding z-score was 5.85. For TCATATAGGTAATACAGGTGAAAGTGGGCATCTA, the PBM binding z-score was 3.72. In the case of CGAACTAGGTCTAGGACAGTGAATCTCCGCACGC, the PBM binding z-score is reported as -0.377. GCATATAGGTAATACCAGGTGAAAGTCCGATTGT showed a PBM binding z-score of 0.881. Sequence TCAGAAAGGTGAAGGTAACTCAGGTACGCAGTCG has a PBM binding z-score of 4.04. In the case of GGAACGAGGGCATACGAGTTGATAGCATGGCGAT, the PBM binding z-score is reported as 0.26. Sequence AGAATGAGGTTACCGAAGATCAGGGAAACGCTTG has a PBM binding z-score of 2.55. CCGACTGGGGCAGAAAGGTAACCATACCATCCGG gave a PBM binding z-score of 0.913. AGTCACAGTTCACTAGGTAACGTAAGATTCAGCT showed a PBM binding z-score of 2.12. Sequence GATCGGAGGACAAGGTCAGAGCTTTGTCCGTAGA has a PBM binding z-score of 1.17. With CTCGAAAGGTCGGTTGAGGCGAGTATACGGATAA the PBM binding z-score was 0.269. ACAGACAGGTGTTGAAGGTAACTCAGGCTATCAT was tested, and the PBM binding z-score was -0.54. GTACCAAGGTGAATAGGTCATTGATGAGTAGGCG gave a PBM binding z-score of 2.85. AGAATAAGGTTATTAAGATCAGGGAATTGCGGTC showed a PBM binding z-score of 1.38. ATTTCTAGGTAAAGATAGTTCAGTGAATGCAAAT showed a PBM binding z-score of 1.07. CGAACTAGGTCAAGGACTGTGAATCTCCGCACGC gave a PBM binding z-score of 5.99. TCTTGTAGATCAACAGGAGGTTAAGAATGATCGA gave a PBM binding z-score of 2.06. Work on CGTCCAAGGTCAATGCTTGGTCAGTGAAAGCATT yielded a PBM binding z-score of 2.46. In the case of CCTATTAGTCGACCATAAGGGCAACCGAAGCTCG, the PBM binding z-score is reported as 0.358. In the case of TATACAGGGTCAAAGGCGAGAGTACGAATGTCGA, the PBM binding z-score is reported as 6.47. Work on TCTTGTAGATCAATAGAGGTTAAGGAAGTGCGCT yielded a PBM binding z-score of 2.63.
